Measured values published in PubChem BioAssay AID1347426 (Functional Genomics Laboratory (NCATS/FGL), 2020).
The campaign covered roughly 31,000 sequences. About 1,400 (4.5%) were called active.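 Rule for the calls: active = median seed-adjusted z-score above 1 or below -1; inactive = the rest.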 Only a selection was taken, and actives are over-represented in it overall.

Assay: Novel Modifiers of Survival Motor Neuron (SMN) Protein: Gene Identification via Genome-wide siRNA Screen;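 note: luminescence tracks full-length SMN protein made from the SMN2 reporter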
Conditions: HEK293T SMN2-luciferase reporter, siRNA knockdown, 72 h; actives lie on both sides
From the text: Spinal muscular atrophy (SMA) is the most common neuromuscular autosomal recessive disorder and one of the leading genetic causes of infant death. SMA results from mutations inducing loss of function or deletion in the survival of motor neuron-1 gene (SMN1), leading to deficiency of the survival motor neuron (SMN) protein. Although a second nearly identical gene, SMN2, is retained in humans, its expression primarily produces an aberrantly spliced isoform that is largely unstable and quickly degraded. We performed a genome-wide RNAi screen using a cell-based reporter assay to identify genes and pathways that modulate SMN protein stability. The screen identified over 200 genes that led to the greatest increase or decrease in luciferase expression.
Using HEK293T cells stably expressing a luciferase reporter that combines the promoter and splicing based cassettes in tandem with the major portion of the native SMN2 cDNA with luciferase, we performed a genome-wide RNAi screen to identify modulators of SMN protein levels. Luciferase is expressed when full-length SMN protein is generated with luminescence signal proportional to SMN protein levels. Our luciferase-based reporter assay was used to screen Ambion Silencer Select Human Druggable Genome siRNA library (10418 genes, 3 unique siRNAs per gene) using lipid-based reverse transfection.
Briefly, 1 pmol of each siRNA was spotted to a well of a 384-well plate (Corning, Corning, NY) and 20 microL of serum-free DMEM containing […] of Lipofectamine RNAiMax (Life Technologies, Carlsbad, CA) was then added to each well. Transfected cells were maintained at 37 degrees C in 5% CO2 for 72 hours, 20 microL of ONE-Glo Reagent (Promega) was added to wells for luciferase quantification. Raw luminescence reads were normalized to Ambion(R) Silencer(R) Negative Control #2 siRNA, then log10 transformed. A robust statistical measure of median absolute deviation (MAD) to standardize siRNA activities from each screen. Common Seed Analysis was used to help prioritize clean hits as opposed to those appearing to arise from seed based off-target effects. Candidate modulators were defined as the genes having a MAD score greater than 1.0 or less than -1.0.

Sequence | median seed-adjusted z-score
GCAUCACCAUUGCUUGGAATT against STAT5B | 0 (inactive)
CCAAUACUAACAUCUUCAATT against MCART1 | -0.605 (inactive)
CACUGAUUUUGGAUGCUCUTT against HES1 | -0.262 (inactive)
GGACUGAUCAUGAACCUCUTT against CPEB3 | 0.086 (inactive)
UGAGUUGCCCUGAUUUGAATT against AIF1 | -0.0293 (inactive)
CGUCUAUGCCUAUAAAAUATT against ADORA3 | 0 (inactive)
GCUCCUGGAGUUAAGCUUATT against SPINK2 | -0.431 (inactive)
GAUCCGCACGGACUGCUUUTT against ACVRL1 | -0.361 (inactive)
CAAAUUUCCUGUUAAUCGATT against APPL1 | 0 (inactive)
GCAGUUCCAUGGUACACCATT against ASAH1 | 0.421 (inactive)
CAAUGGACAGAAUACACUUTT against ZNF614 | 0.0971 (inactive)
CCACACUUUUGGUCUUUAATT against PGDS | 0.02 (inactive)
GCAAGAUCCGAGAAGAAUATT against TUBB | -0.307 (inactive)
CAUUCAAUCCGGACCAUUUTT against CYP2J2 | 0.00659 (inactive)
CCAUCGUUUUGGUCUUGUATT against VN1R2 | -0.151 (inactive)
GCAACAGCAUUAUGACCCATT against COL10A1 | -0.0291 (inactive)
GUGAGACAGUUGACCGAGATT against SLC26A2 | -1.25 (active)
CCUUGCAACAUGUUCGUGATT against KRIT1 | -0.447 (inactive)
GCUACUUACAGGUACCGUATT against PDCD11 | -0.335 (inactive)
GCAUACAUCAUGACCGUCATT against DUSP22 | 0 (inactive)
CCAGGGACCAAGAGAAAGATT against RCE1 | -1.19 (active)
GCUUCCCGAUUAACUGAAATT against MECP2 | -0.332 (inactive)

Sequence | median seed-adjusted z-score
GAAUGACCCUGUACCCUAUTT against TAF2 | -0.243 (inactive)
CGAAAAGUCUCACAGUGGATT against ZNF563 | 0.00283 (inactive)
ACAUGAUCUUGGACCUGGATT against CSNK2B | -1.62 (active)
GGAAGAAUAUGUUUAGAUATT against UBE2N | 0.995 (inactive)
AGGACCAAAUGUCAAUUUATT against IL1RN | 0.283 (inactive)
GGGUCUUCAUGAUUGGUGUTT against SLC44A5 | 0.179 (inactive)
GUUUUGACCCUAUAGUUUATT against P2RY5 | 0.0278 (inactive)
GCUGCUCUGUUGAUGCUUATT against POMT1 | 0.327 (inactive)
CUGUAUGGGUGGUCAAUCATT against ABCA1 | -1.27 (active)
CACUGAAUGUGAGAGCUGUTT against HRC | 1.06 (active)
GACGUAACAUCAACAGAUATT against SV2B | -0.43 (inactive)
GGUUCUGAAAUGUUCGUCATT against ZDHHC22 | 0.00446 (inactive)
GGGCCGUGCUGAUUGAGAATT against GPX2 | -0.21 (inactive)
GGCUCAAUAUGGAGGAUUATT against NPR3 | -0.436 (inactive)
CAUCGCCUAUAUGAAAUAUTT against PLA2G10 | 1.07 (active)
CCUAAGUUACUACUAGUAUTT against ENPP4 | 0 (inactive)
CAGUGUUAAUGACCGAAGATT against EIF4G1 | -0.978 (inactive)
GCAUGUAAUGAGUAUCACATT against MRS2 | 1.38 (active)
CCUUCGACCUCAAGAGACATT against OVOL1 | -0.0414 (inactive)
GGUGAAAGGUCAGAUCUAATT against ZNF436 | 0.00767 (inactive)
AGAAGACUCUGGUAAUGUATT against WHSC1 | 1.17 (active)
GAGCUUCAACUAACAGGAATT against NUPL2 | 0.134 (inactive)

Sequence | median seed-adjusted z-score
CGAUAAUCUGGGCUACAGATT against ADD1 | -0.0129 (inactive)
CCCACCAUGUUACAAGACATT against POLR2G | -4.19 (active)
GAUUACUGGUGCGAUGUUATT against L3MBTL4 | -0.189 (inactive)
AGAUCGACCAGAACGUGGATT against APOA4 | 0.195 (inactive)
AGAAAGUGUACGACCCAAATT against NUCB1 | 0.232 (inactive)
AAAUCCCGGUGAUCAUCGATT against MAP1LC3A | 0 (inactive)
GAAGAUCAUUAGAUUUCUATT against SULT1B1 | -0.115 (inactive)
GGUUUGGAAUGUUCGAGUUTT against SLC25A1 | 0.252 (inactive)
GAGCCACACUUUCAAGUAATT against CRIP1 | -0.622 (inactive)
AGACAAUGAUCAUAGACAATT against IDH3B | -0.642 (inactive)
GCUCGUAAGUUGGUGAUCATT against TPM3 | 0.111 (inactive)
CAUCUGACCCUAACUGAAATT against ZMYND10 | 0.255 (inactive)
GGAGGAUCCCAUUAUACUATT against LPA | -0.321 (inactive)
GGAUCGAUAUCAAGAUAUUTT against AVEN | 0.184 (inactive)
GGAUGAGAAGGAUAAUGAUTT against IRF6 | -1.79 (active)
AGCCUUUAAUCAUUUCUCATT against ZNF85 | -1.01 (active)
CCUGCCCAAUGUGACCUUUTT against MRC2 | -1.34 (active)
CUAUGAUUAUAGCCGGGUATT against PTPN22 | -0.0843 (inactive)
CCAUGGCAGUACCAACUAGTT against CREM | -2.37 (active)
ACAACUUCCUGGUCGCUGATT against GPR62 | 0.0306 (inactive)
CCUUCUCCGUGAUUGAGGATT against LGI4 | -0.239 (inactive)
CCGCUGCAACAACCAGAAATT against LRP3 | -1.05 (active)

Sequence | median seed-adjusted z-score
CGACAUUGGUGACCCUCUUTT against DDOST | -0.315 (inactive)
GCCUAUUAUGGAGAAAAGATT against HES1 | -0.262 (inactive)
AAAACUUACGAACAACAAATT against TBR1 | -0.388 (inactive)
AGGCCUUGGUGGAACAUGUTT against PSAP | 0.107 (inactive)
CCGGCUUCCUCAUUACCUUTT against SLC2A14 | -1.09 (active)
GGUAAGGCCUUAUAAUGUATT against KHK | 0 (inactive)
GAGGUAAUCUGGGUGCACATT against PARK7 | -0.357 (inactive)
GUCUGUCGCUACUACAAUATT against SLCO2B1 | 0.289 (inactive)
GGAUUAAUCCACGAAUUGATT against EGF | 0.00831 (inactive)
AGAUUACGUUGAAGAACGATT against GNGT1 | -0.0382 (inactive)
CGAUGCUUGUCAGUCCCAATT against NOTCH4 | -0.384 (inactive)
GCACGAAUGAGGACGAUGATT against SPRY4 | -1.23 (active)
CAUUUUAGAUGGGCACAAUTT against GOSR2 | -1.25 (active)
CGGUGACUGUGAACGGCAATT against DNAJB8 | -1.09 (active)
GUAUGUCGGGUAUACCGUUTT against RAD54L2 | -0.0646 (inactive)
ACCUGAGUGUGAACCUCUATT against GDPD5 | -0.0618 (inactive)
CCAAUUCUACAAAAGCAAATT against SRD5A3 | -0.165 (inactive)
CGACAUCAUCAAUAGACGATT against AQR | -1.56 (active)
GCCCAACAAGUGUACGUUUTT against GLIS3 | -0.00906 (inactive)
GGAAACUCGUCGUUCAAUATT against IL13RA1 | 0.269 (inactive)
GCCCAUUGGAUAUCAGUAUTT against STRADB | 0.21 (inactive)
GGAAACGACCUGUCAAAGATT against PHAX | -0.0716 (inactive)

Sequence | median seed-adjusted z-score
GGGUUACAGCUAAAAUUGUTT against OC90 | 0.216 (inactive)
GGACUGUACAACACUCUGATT against TGFB3 | -0.354 (inactive)
GAUGAUACCAGGCAUAUAATT against USP15 | -0.405 (inactive)
GAAGAUUGGUGAUCUAGGATT against WNK3 | -0.466 (inactive)
GCAGGACCCAUUACGGCUATT against DPEP1 | -0.886 (inactive)
CUAUCACCGGAUUAACGAATT against ACOX1 | -0.897 (inactive)
GCUGAGGACUUUAAUAUCUTT against GPR175 | 0.245 (inactive)
UCGCAAAGGUGAACACUCATT against PIN1 | 0.156 (inactive)
GCUUCAUUGAGUACGAGAATT against PUF60 | 2.26 (active)
AGAGCGGUCUGACAGUGGATT against NUDT1 | -0.175 (inactive)
GGUUAGAAGAGGUGUCUAATT against NUMB | -0.599 (inactive)
AGAUAAGCAUGGUGCCCAATT against BPI | 0 (inactive)
CAAACGUGGACUGUCCAAATT against CA4 | 0.0549 (inactive)
AGAUUAUCAUAUUGGGUGATT against RAB7B | 0 (inactive)
GAAAUGCGAGCUGAACAUATT against CMAS | -0.491 (inactive)
GAUUUUAUCUCAGUACAUUTT against UCK2 | -1.51 (active)
GCACAAGACGAACUCAGUATT against UBE2J2 | -0.341 (inactive)
GCAUGACCUCUGUAAGGGATT against ANK1 | -0.282 (inactive)
UCACCACCGUGUCUAAGAATT against MPO | -0.223 (inactive)
GCUCUUCUAGACAUCGAUATT against NUBP1 | -0.0975 (inactive)
